Experimental data: article PMC12864922, “TDP-43 directly inhibits mRNA accumulation in neurites through modulation of mRNA stability”
The full ranking holds about 9,900 sequences; the median of “r (bound/input frequency ratio)” is about 0.7, and the highest 2% start at about 6.5. Only a selection was taken, and the highest values are over-represented in it overall.

B1: ENSMUSG00000022095.3|Fam160b2|123:127 (ssRNA)
RNA: GGGAGUUCUACAGUCCGACGAUCGCUUCGAUAUCCGCAUGCUAAAGGAGCUGGCUGCCAUUGCGUUUGUCAAGUUUCCCCCACACGGUCCUUACCUGAACUUCUCUCCACCUCCAGAAGGGCAAGUCUGAGCCAGGAGCAUGACGGGUGGGGGAAGAUUCCUGCCACACAACUUCUGCCCACGGGCAGUCUCCUGCCUGGCCAUGCUGCCACUCUGUCCUCCAUGCCGGGGACUUCAGCUGCAGGACACCUCACCUGUUGACCCCACGAGCUGAGGUUUCAAGGAGGUGCUGGCUCCUAAGGCCUCUUGCGGUCGCACUAGUGUGGAAUUCUCGGGUGUCAAGG
B2: ENSMUSG00000004113.146|Cacna1b|6:10;184:188;241:245;249:253 (ssRNA)
RNA: GGGAGUUCUACAGUCCGACGAUCGCUUCGAUAUCCGCAUGCUACACAUCAUACUAGAGAUGCGCUCAAGGGCCUGCCUUUCACCUACACUGUCACCAUAACAGGGACCAAAUCUGGAGGAUGUCCUUGCUGUUGAUUCUGGUUUUCAGUCACAACACUUUCACUGUUUGUCAUUUCUAUGUAGUUGAUCUAGAAAAAGCAGAAAUCAAAACAGGAAAGGAAAUGUUACACAAACUUUAAAAAAAAAGUCAACAUGUAGGAAGGUCUCCAUUUUGCAUUGUUUCACACACUUCAUACCAAUGUUCUCUUGCGGUCGCACUAGUGUGGAAUUCUCGGGUGUCAAGG
B3: ENSMUSG00000031028.47|Tub (ssRNA)
RNA: GGGAGUUCUACAGUCCGACGAUCGCUUCGAUAUCCGCAUGCUACUGAAGCAGGGGGGACAGCAAAUGGGUAUGACAGGAGAAGAAUAUUUCUGUGCCCCAAGGUCAACACACAUGCCCAGUCCUGGGUCAGUCCCCUGCUGCAGUGGUGUUAUCACACCGGAAAGCCUCUUCACCUGGAGGUACAGAGGGAGAGGAAGCACAAGCCUGGCUGCUGUGGCUCAGCCAUCCACUCAGCCUACGAGUCAGAGACAGUGGGUGUCCCGGGAAGCAGGGGUACAGUGAGUGUGUGUGUAUGUACAGGGCUCUUGCGGUCGCACUAGUGUGGAAUUCUCGGGUGUCAAGG
B4: ENSMUSG00000043670.69|Diras1 (ssRNA)
RNA: GGGAGUUCUACAGUCCGACGAUCGCUUCGAUAUCCGCAUGCUACCAUUCUAUCUGCACCCCACAACCACACACUGGAGGUUUGAUCCCUGUGGAUCUGAAAACAGGGACCUGGCUAAGGAACUGCUCAUCCCAGUCAGGCCCAGAGAGGUUACCUUGCCUCUCCAUCUCUGUCCCUGUGUGCCCAGCCAUGCCCACUGUCCCUGUCCCUCACAUUCUAUCACUGUGACCUCUGGGGAGUGCCCAUUGACCUCAUCUUCCUUCACUAAUAUCUUAUUUCUUUCACCUGAUCCUGUCCUUUCCCCCUCUUGCGGUCGCACUAGUGUGGAAUUCUCGGGUGUCAAGG
B5: ENSMUSG00000004113.290|Cacna1b (ssRNA)
RNA: GGGAGUUCUACAGUCCGACGAUCGCUUCGAUAUCCGCAUGCUACAGGAAGGUGUUCAGUGUGCACAGAUAGCUGGGAGGCCACGAGAGAAAGGUUGCACACAGACAGGCAGGCACUCCUUGGUGUGGUCUCUCUGUUUUGAAACUUCUGAUGACUUCUUGGUGGCUUGUUGUCUUCUACCCCAUGUUUCUCACAGGAUCUGUGUGUGUGUGUGUGUGUGUGUGUGUGUGUGUGUGUGUGUGUGUUAGCAUGUGUGUAUUAGCGUGUGUGAGUGUGUGAGCAUGCACGAGUCAUAGGAGAUGCACUCUUGCGGUCGCACUAGUGUGGAAUUCUCGGGUGUCAAGG
B6: ENSMUSG00000004113.294|Cacna1b (ssRNA)
RNA: GGGAGUUCUACAGUCCGACGAUCGCUUCGAUAUCCGCAUGCUAAUAGCUGGGAGGCCACGAGAGAAAGGUUGCACACAGACAGGCAGGCACUCCUUGGUGUGGUCUCUCUGUUUUGAAACUUCUGAUGACUUCUUGGUGGCUUGUUGUCUUCUACCCCAUGUUUCUCACAGGAUCUGUGUGUGUGUGUGUGUGUGUGUGUGUGUGUGUGUGUGUGUGUGUUAGCAUGUGUGUAUUAGCGUGUGUGAGUGUGUGAGCAUGCACGAGUCAUAGGAGAUGCAGGUGUAUGUGUGUGGUGUGCAUAUCUCUUGCGGUCGCACUAGUGUGGAAUUCUCGGGUGUCAAGG
B7: ENSMUSG00000004113.295|Cacna1b (ssRNA)
RNA: GGGAGUUCUACAGUCCGACGAUCGCUUCGAUAUCCGCAUGCUAGGGAGGCCACGAGAGAAAGGUUGCACACAGACAGGCAGGCACUCCUUGGUGUGGUCUCUCUGUUUUGAAACUUCUGAUGACUUCUUGGUGGCUUGUUGUCUUCUACCCCAUGUUUCUCACAGGAUCUGUGUGUGUGUGUGUGUGUGUGUGUGUGUGUGUGUGUGUGUGUGUUAGCAUGUGUGUAUUAGCGUGUGUGAGUGUGUGAGCAUGCACGAGUCAUAGGAGAUGCAGGUGUAUGUGUGUGGUGUGCAUAUGUGUAUCUCUUGCGGUCGCACUAGUGUGGAAUUCUCGGGUGUCAAGG
B8: ENSMUSG00000004113.292|Cacna1b (ssRNA)
RNA: GGGAGUUCUACAGUCCGACGAUCGCUUCGAUAUCCGCAUGCUACAGUGUGCACAGAUAGCUGGGAGGCCACGAGAGAAAGGUUGCACACAGACAGGCAGGCACUCCUUGGUGUGGUCUCUCUGUUUUGAAACUUCUGAUGACUUCUUGGUGGCUUGUUGUCUUCUACCCCAUGUUUCUCACAGGAUCUGUGUGUGUGUGUGUGUGUGUGUGUGUGUGUGUGUGUGUGUGUGUUAGCAUGUGUGUAUUAGCGUGUGUGAGUGUGUGAGCAUGCACGAGUCAUAGGAGAUGCAGGUGUAUGUGUGCUCUUGCGGUCGCACUAGUGUGGAAUUCUCGGGUGUCAAGG
B9: ENSMUSG00000004113.305|Cacna1b (ssRNA)
RNA: GGGAGUUCUACAGUCCGACGAUCGCUUCGAUAUCCGCAUGCUAUGUUUUGAAACUUCUGAUGACUUCUUGGUGGCUUGUUGUCUUCUACCCCAUGUUUCUCACAGGAUCUGUGUGUGUGUGUGUGUGUGUGUGUGUGUGUGUGUGUGUGUGUGUUAGCAUGUGUGUAUUAGCGUGUGUGAGUGUGUGAGCAUGCACGAGUCAUAGGAGAUGCAGGUGUAUGUGUGUGGUGUGCAUAUGUGUAUGUGUGUGUGUGUGUGUGUGUGUGUAGGUGUGUUCAGCAAGUGGCUAUUGUCAACCAUAGGCUCUUGCGGUCGCACUAGUGUGGAAUUCUCGGGUGUCAAGG
B10: ENSMUSG00000004113.291|Cacna1b (ssRNA)
RNA: GGGAGUUCUACAGUCCGACGAUCGCUUCGAUAUCCGCAUGCUAGGUGUUCAGUGUGCACAGAUAGCUGGGAGGCCACGAGAGAAAGGUUGCACACAGACAGGCAGGCACUCCUUGGUGUGGUCUCUCUGUUUUGAAACUUCUGAUGACUUCUUGGUGGCUUGUUGUCUUCUACCCCAUGUUUCUCACAGGAUCUGUGUGUGUGUGUGUGUGUGUGUGUGUGUGUGUGUGUGUGUGUGUUAGCAUGUGUGUAUUAGCGUGUGUGAGUGUGUGAGCAUGCACGAGUCAUAGGAGAUGCAGGUGUACUCUUGCGGUCGCACUAGUGUGGAAUUCUCGGGUGUCAAGG
B11: ENSMUSG00000004113.303|Cacna1b (ssRNA)
RNA: GGGAGUUCUACAGUCCGACGAUCGCUUCGAUAUCCGCAUGCUAGUGUGGUCUCUCUGUUUUGAAACUUCUGAUGACUUCUUGGUGGCUUGUUGUCUUCUACCCCAUGUUUCUCACAGGAUCUGUGUGUGUGUGUGUGUGUGUGUGUGUGUGUGUGUGUGUGUGUGUUAGCAUGUGUGUAUUAGCGUGUGUGAGUGUGUGAGCAUGCACGAGUCAUAGGAGAUGCAGGUGUAUGUGUGUGGUGUGCAUAUGUGUAUGUGUGUGUGUGUGUGUGUGUGUGUAGGUGUGUUCAGCAAGUGGCUAUUCUCUUGCGGUCGCACUAGUGUGGAAUUCUCGGGUGUCAAGG
B12: ENSMUSG00000004113.302|Cacna1b (ssRNA)
RNA: GGGAGUUCUACAGUCCGACGAUCGCUUCGAUAUCCGCAUGCUAUCCUUGGUGUGGUCUCUCUGUUUUGAAACUUCUGAUGACUUCUUGGUGGCUUGUUGUCUUCUACCCCAUGUUUCUCACAGGAUCUGUGUGUGUGUGUGUGUGUGUGUGUGUGUGUGUGUGUGUGUGUGUUAGCAUGUGUGUAUUAGCGUGUGUGAGUGUGUGAGCAUGCACGAGUCAUAGGAGAUGCAGGUGUAUGUGUGUGGUGUGCAUAUGUGUAUGUGUGUGUGUGUGUGUGUGUGUGUAGGUGUGUUCAGCAAGUGCUCUUGCGGUCGCACUAGUGUGGAAUUCUCGGGUGUCAAGG
B13: ENSMUSG00000004113.293|Cacna1b (ssRNA)
RNA: GGGAGUUCUACAGUCCGACGAUCGCUUCGAUAUCCGCAUGCUAGCACAGAUAGCUGGGAGGCCACGAGAGAAAGGUUGCACACAGACAGGCAGGCACUCCUUGGUGUGGUCUCUCUGUUUUGAAACUUCUGAUGACUUCUUGGUGGCUUGUUGUCUUCUACCCCAUGUUUCUCACAGGAUCUGUGUGUGUGUGUGUGUGUGUGUGUGUGUGUGUGUGUGUGUGUGUUAGCAUGUGUGUAUUAGCGUGUGUGAGUGUGUGAGCAUGCACGAGUCAUAGGAGAUGCAGGUGUAUGUGUGUGGUGUCUCUUGCGGUCGCACUAGUGUGGAAUUCUCGGGUGUCAAGG

biological target: TDP-43 (Homo sapiens, UniProt Q13148 1-414); test: RNA Bind-n-Seq with designed 260-mer pool; 25 mM Tris-HCl, 150 mM KCl, 3 mM MgCl2, BSA (printed 500 mg/mL), 20 units/mL SUPERase IN; pH not stated; 500 nM RNA pool, 1 h, 4 C; TDP-43 5, 50, 500 nM; high values mean tight binding; conditions: protein: recombinant; tags: SBP (GST cleaved off with PreScission; pGEX-GST-SBP)
Procedure, shortened: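 Recombinant SBP-tagged TDP-43 at 5, 50 or 500 nM was captured on streptavidin beads, then incubated 1 h at 4 °C with 500 nM of an in vitro-transcribed 260-nt 3′ UTR oligo pool in 25 mM Tris-HCl, 150 mM KCl, 3 mM MgCl2, BSA and SUPERase IN. Bound RNA was washed, eluted with biotin, reverse transcribed, PCR-amplified and sequenced. Binding is R, each oligo's mapped-read-normalized abundance in the bound sample divided by its abundance in input. Duplicates used two independent protein batches.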

TDP-43, sequence (Q13148 whole entry): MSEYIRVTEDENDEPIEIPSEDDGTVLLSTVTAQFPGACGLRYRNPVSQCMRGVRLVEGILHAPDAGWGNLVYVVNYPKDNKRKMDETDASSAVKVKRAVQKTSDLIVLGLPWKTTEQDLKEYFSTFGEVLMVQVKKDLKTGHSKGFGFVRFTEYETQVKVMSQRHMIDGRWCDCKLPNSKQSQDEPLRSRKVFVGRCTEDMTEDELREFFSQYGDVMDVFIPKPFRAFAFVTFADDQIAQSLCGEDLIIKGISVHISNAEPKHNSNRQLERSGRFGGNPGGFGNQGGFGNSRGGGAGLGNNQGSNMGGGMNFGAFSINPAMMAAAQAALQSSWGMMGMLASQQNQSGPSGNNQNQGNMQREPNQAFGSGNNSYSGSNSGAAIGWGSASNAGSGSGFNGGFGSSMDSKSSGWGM

Row | Binder | binding signal
1 | B1 | 0.205 R (bound/input frequency ratio)
2 | B2 | 0.13 R (bound/input frequency ratio)
3 | B3 | 2.21 R (bound/input frequency ratio)
4 | B4 | 2.12 R (bound/input frequency ratio)
5 | B5 | 5.7 R (bound/input frequency ratio)
6 | B6 | 6.88 R (bound/input frequency ratio)
7 | B7 | 5.7 R (bound/input frequency ratio)
8 | B8 | 6.93 R (bound/input frequency ratio)
9 | B9 | 4.07 R (bound/input frequency ratio)
10 | B10 | 5.2 R (bound/input frequency ratio)
11 | B11 | 5.04 R (bound/input frequency ratio)
12 | B12 | 8.59 R (bound/input frequency ratio)
13 | B13 | 5.22 R (bound/input frequency ratio)
